Source: PubChem BioAssay
CYP2C9 act: increases human cytochrome P450 2C9 activity; activation factor at 5 µM; recombinant CYP2C9, luciferin-H conversion, luminescence; stronger effect = higher value; factor 1 = untreated enzyme, 0 = blocked; P11712; hit rate 1.4% among 96,000;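 active = activation factor of 2 or more for CYP2C9 at a 5 µM dose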
Target sequence (P11712 whole entry, looked up): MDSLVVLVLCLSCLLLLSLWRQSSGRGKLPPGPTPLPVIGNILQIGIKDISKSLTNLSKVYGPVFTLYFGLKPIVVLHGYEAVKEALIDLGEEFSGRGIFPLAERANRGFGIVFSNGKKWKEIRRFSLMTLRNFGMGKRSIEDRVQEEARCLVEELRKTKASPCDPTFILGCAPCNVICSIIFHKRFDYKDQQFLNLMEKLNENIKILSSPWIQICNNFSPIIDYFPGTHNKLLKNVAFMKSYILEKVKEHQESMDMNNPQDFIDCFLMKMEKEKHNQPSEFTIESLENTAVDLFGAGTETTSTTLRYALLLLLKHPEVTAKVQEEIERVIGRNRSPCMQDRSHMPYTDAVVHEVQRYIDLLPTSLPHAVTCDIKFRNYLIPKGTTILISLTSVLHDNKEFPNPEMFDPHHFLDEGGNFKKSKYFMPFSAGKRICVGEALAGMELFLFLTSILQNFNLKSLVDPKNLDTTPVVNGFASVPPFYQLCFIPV
CYP2C19 inh: human CYP2C19 inhibition | CYP2C19 Supersomes, luciferin-H EGE luminescence, 30 min | P33261 | inhibition, % at 5 µM | hit rate 21% among 96,000;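 active = CYP2C19 inhibition above a set limit at 5 µM in the primary screen, cut at about 50% in these data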
CYP2C19 act: cytochrome P450 2C19 (human) activation; recombinant CYP2C19, luciferin-H EGE luminescence; stronger effect = higher value; 0 = fully inhibited enzyme, 1 = untreated enzyme; P33261; activation factor at 5 µM; AID 1025; 96,000 tested, under 10 active;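 active = activation factor of at least 2 at 5 µM in the primary screen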
Mac1 fbg enh: increases human CD11b/CD18 adhesion to fibrinogen. P05107+P11215. K562 CD11b/CD18 adhesion to fibrinogen, ATPlite luminescence. activation, % at 10 µM. hit rate 0.07% among 93,000. AID 1499;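 active = 10 µM primary screen giving 50% or more activity, confirmed by 40% or more on retest at that dose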
Mac1 fbg inh: blocks human CD11b/CD18 adhesion to fibrinogen | AID 1497 | K562 CD11b/CD18 adhesion to fibrinogen, ATPlite luminescence; Mn2+ added to activate the integrin | hit rate 0.54% among 93,000 | inhibition, % at 10 µM;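 active = primary inhibition of 50% or more at 10 µM, then 40% or more on retest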
CYP2C9 inh: human CYP2C9 inhibition; CYP2C9 Supersomes, luciferin-H conversion, luminescence; inhibition, % at 5 µM; hit rate 20% among 96,000; AID 777;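 active = blocking of liver enzyme CYP2C9 beyond about 50% at 5 µM, limit read from the data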
Numbers stand for hits. Most compounds without a hit are left out; they make up all but 28% or so of the library.

Screening CC(C)N(O)C(=O)NC(C)(C)C returned CYP2C9 act inactive, CYP2C19 inh inactive, CYP2C19 act inactive and CYP2C9 inh inactive.
C=CCn1c(C)cc(C(=O)COc2nncc3ccccc23)c1C was read as CYP2C9 act 2, CYP2C19 inh 61, CYP2C19 act inactive, Mac1 fbg enh inactive, Mac1 fbg inh inactive and CYP2C9 inh inactive.
CCOC(=O)c1[nH]c(C)c(/C(O)=C2\C(=O)C(=O)N(CCCN(C)C)C2c2cccnc2)c1C (stereo not drawn) was read as CYP2C9 act inactive, CYP2C19 inh inactive, CYP2C19 act inactive, Mac1 fbg enh inactive, Mac1 fbg inh inactive and CYP2C9 inh inactive.
For CCOC(=O)c1ccc(NC(=O)CSc2nnc(CNC(=O)c3c(F)cccc3Cl)o2)cc1 the results were CYP2C9 act inactive, CYP2C19 inh inactive, CYP2C19 act inactive, Mac1 fbg enh inactive, Mac1 fbg inh inactive and CYP2C9 inh 58.
For COc1ccc(OCC(=O)Nc2ccc(C)cc2)cc1 the results were CYP2C9 act inactive, CYP2C19 inh 82, CYP2C19 act inactive, Mac1 fbg enh inactive, Mac1 fbg inh inactive and CYP2C9 inh 52.
CN(CC(=O)Nc1ccncc1)S(=O)(=O)c1ccccc1 was read as CYP2C9 act inactive, CYP2C19 inh 97.6, CYP2C19 act inactive, Mac1 fbg enh inactive, Mac1 fbg inh inactive and CYP2C9 inh 62.7.
Screening O=C(CCCCCn1c(=O)[nH]c2ccccc2c1=O)NCCCN1CCN(c2ccccc2F)CC1 returned CYP2C9 act inactive, CYP2C19 inh inactive, CYP2C19 act inactive, Mac1 fbg enh inactive, Mac1 fbg inh inactive and CYP2C9 inh inactive.
Screening CN(Cc1ccccc1)Cc1c[nH]c2ccccc12 returned CYP2C9 act inactive, CYP2C19 inh 87.6, CYP2C19 act inactive, Mac1 fbg enh inactive, Mac1 fbg inh inactive and CYP2C9 inh inactive.
`CCCOC(=O)c1ccc(Oc2cn[nH]c2-c2ccc(OCC)cc2O)cc1` gave CYP2C9 act inactive, CYP2C19 inh 88, CYP2C19 act inactive, Mac1 fbg enh inactive, Mac1 fbg inh inactive and CYP2C9 inh 100.
For COc1cccc(CN(CC(=O)NC2CCCC2)C(=O)CCC(=O)Nc2cc(C)on2)c1 the results were CYP2C9 act inactive, CYP2C19 inh 51, CYP2C19 act inactive, Mac1 fbg enh inactive, Mac1 fbg inh inactive and CYP2C9 inh 78.
For O=C(Nc1ccc(Cl)cc1C(=O)NCC1CCCO1)c1ccc(Cl)cc1Cl (stereo not drawn) the results were Mac1 fbg enh inactive and Mac1 fbg inh inactive.
Screening CCCSc1nnc2n(Cc3ccccc3)c(=O)c3c4c(sc3n12)CCC4 returned CYP2C9 act inactive, CYP2C19 inh inactive, CYP2C19 act inactive, Mac1 fbg enh inactive, Mac1 fbg inh inactive and CYP2C9 inh inactive.
Screening CCOC(=O)c1ccccc1NC(=O)c1cccc2c1C(=O)N(C1CCN(C(=O)OCC)CC1)C2 returned CYP2C9 act inactive, CYP2C19 inh inactive, CYP2C19 act inactive, Mac1 fbg enh inactive, Mac1 fbg inh inactive and CYP2C9 inh 96.
`CC(C)(C)CC(=O)O/N=C(\N)c1ccccn1` gave Mac1 fbg enh inactive and Mac1 fbg inh inactive.
Screening COC(=O)CCC(=O)Nc1cccc(Br)c1 returned CYP2C9 act inactive, CYP2C19 inh inactive, CYP2C19 act inactive, Mac1 fbg enh inactive, Mac1 fbg inh inactive and CYP2C9 inh inactive.
`C/C(=N\N=C(/N)SC1CC(=O)N(c2ccc(Cl)cc2)C1=O)c1cccs1` (stereo not drawn) gave CYP2C9 act inactive, CYP2C19 inh inactive, CYP2C19 act inactive, Mac1 fbg enh inactive, Mac1 fbg inh inactive and CYP2C9 inh inactive.
Screening COc1ccc(N(C(=O)COc2ccccc2)C2C=CS(=O)(=O)C2)cc1 (stereo not drawn) returned CYP2C9 act inactive, CYP2C19 inh inactive, CYP2C19 act inactive, Mac1 fbg enh inactive, Mac1 fbg inh inactive and CYP2C9 inh inactive.
For CC(C)CNC(=S)Nc1ccc(Oc2ccccc2)cc1 the results were Mac1 fbg enh inactive and Mac1 fbg inh inactive.
`Cc1cccc(S(=O)(=O)Nc2cccc(-c3cn4ccsc4n3)c2)c1` gave CYP2C9 act inactive, CYP2C19 inh 79.7, CYP2C19 act inactive, Mac1 fbg enh inactive, Mac1 fbg inh inactive and CYP2C9 inh 90.8.
CCOCCCNC(=O)COc1ccc(OC)cc1 was read as CYP2C9 act inactive, CYP2C19 inh inactive, CYP2C19 act inactive, Mac1 fbg enh inactive, Mac1 fbg inh inactive and CYP2C9 inh inactive.
Screening CC(Oc1ccc(Cl)cc1Cl)C(=O)NCCCN(C)C (stereo not drawn) returned CYP2C9 act inactive, CYP2C19 inh inactive, CYP2C19 act inactive, Mac1 fbg enh inactive, Mac1 fbg inh inactive and CYP2C9 inh inactive.
Screening O=C(c1ccco1)N1CCN(C(c2ccccc2F)c2nnnn2Cc2cccs2)CC1 (stereo not drawn) returned CYP2C9 act inactive, CYP2C19 inh inactive, CYP2C19 act inactive, Mac1 fbg enh inactive, Mac1 fbg inh inactive and CYP2C9 inh inactive.
For CCCS(=O)(=O)N1CCCC(C(=O)NCCc2ccc(OC)c(OC)c2)C1 (stereo not drawn) the results were CYP2C9 act inactive, CYP2C19 inh inactive, CYP2C19 act inactive, Mac1 fbg enh inactive, Mac1 fbg inh inactive and CYP2C9 inh inactive.
Screening O=C(Nc1ccncc1)c1ccc2c(c1)C(=O)N(C1CCCCC1)C2=O returned CYP2C9 act inactive, CYP2C19 inh 75.9, CYP2C19 act inactive, Mac1 fbg enh inactive, Mac1 fbg inh 85.8 and CYP2C9 inh 92.1.
`C=CCn1c(SCc2cc(=O)n3ccsc3n2)nnc1C1CCCCC1` gave CYP2C9 act inactive, CYP2C19 inh 88, CYP2C19 act inactive, Mac1 fbg enh inactive, Mac1 fbg inh inactive and CYP2C9 inh inactive.
Cc1cccc(NC(=O)COc2nsnc2N2CCOCC2)c1 was read as CYP2C9 act inactive, CYP2C19 inh 56, CYP2C19 act inactive, Mac1 fbg enh inactive, Mac1 fbg inh inactive and CYP2C9 inh inactive.
c1ccc(Cc2nn[nH]n2)cc1 was read as CYP2C9 act inactive, CYP2C19 inh inactive, CYP2C19 act inactive, Mac1 fbg enh inactive, Mac1 fbg inh inactive and CYP2C9 inh inactive.
Screening CCOC(=O)CCCn1ncn2c(cc3occc32)c1=O returned CYP2C9 act inactive, CYP2C19 inh inactive, CYP2C19 act inactive, Mac1 fbg enh inactive, Mac1 fbg inh inactive and CYP2C9 inh inactive.
Screening Cn1c(=O)c(=O)n(C)c2cc(S(=O)(=O)N3CCN(C4CCCCC4)CC3)ccc21 returned CYP2C9 act 2.5, CYP2C19 inh inactive, CYP2C19 act inactive, Mac1 fbg enh inactive, Mac1 fbg inh inactive and CYP2C9 inh inactive.
Screening O=C(COc1ccccc1)Nc1cc(C(F)(F)F)ccc1N1CCCC1 returned CYP2C9 act inactive, CYP2C19 inh inactive, CYP2C19 act inactive and CYP2C9 inh inactive.
`O=C(COc1ccccc1)Nc1ccccc1N1CCN(c2ccc(F)cc2)CC1` gave CYP2C9 act inactive, CYP2C19 inh inactive, CYP2C19 act inactive, Mac1 fbg enh inactive, Mac1 fbg inh inactive and CYP2C9 inh inactive.
